Assay [1] in a line: qHTS of pediatric cancer cell lines to identify multiple opportunities for drug repurposing: Confirmatory screen for BT-12 cells (AID 1347112). Further: nearly all actives have a fitted effect of over 55% in size. On activity change, negative = cytotoxic: on the % scale 0 is the no-effect control and ±100 the full control effect. In short, it runs like this:
(§1)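 Viability after 48 h compound treatment at 37C, 500-1,000 cells/well, read as ATP luminescence with CellTiter-Glo. Primary screens used 11-point (MIPE, 0.78 nM-46 µM) or 8-point (NPC, 0.59 nM-46 µM) final concentrations; follow-up screens used 11-point dilutions.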

Assay [2] is described as follows: qHTS of pediatric cancer cell lines to identify multiple opportunities for drug repurposing: Confirmatory screen for LAN-5 cells (AID 1347113). Further: nearly all actives have a fitted effect of over 65% in size. In short, it runs like this: as §1
Background: qHTS replaces the single test concentration by a dilution series.

The nature of assay [3]: qHTS of pediatric cancer cell lines to identify multiple opportunities for drug repurposing: Confirmatory screen for DAOY cells (AID 1347114). Further: nearly all actives have a fitted effect of over 65% in size. On activity change, negative = cytotoxic: on the % scale 0 is the no-effect control and ±100 the full control effect. The essentials:
(§2)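 Viability measured as metabolically active cells via CellTiter-Glo luminescence following 48 hours of compound exposure, 11-point dilutions in confirmatory testing. 500-1,000 cells/well plated 5 hours before dosing; controls were DMSO and 2.3 µM bortezomib.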

Assay [4] in a line: qHTS of pediatric cancer cell lines to identify multiple opportunities for drug repurposing: Confirmatory screen for NB-EBc1 cells (AID 1347115).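 Further: cells exposed to compound for 48 h before the viability read; nearly all actives have a fitted effect of over 45% in size.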 On activity change, negative = cytotoxic: on the % scale 0 is the no-effect control and ±100 the full control effect. The essentials:
as §1

A short description of assay [5]: qHTS of pediatric cancer cell lines to identify multiple opportunities for drug repurposing: Confirmatory screen for SJ-GBM2 cells (AID 1347116). Further: nearly all actives have a fitted effect of over 60% in size.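 On activity change, negative = cytotoxic: plate controls were DMSO for no effect and bortezomib for full effect.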 In short, it runs like this:
as §2

Assay [6] is described as follows: qHTS of pediatric cancer cell lines to identify multiple opportunities for drug repurposing: Confirmatory screen for BT-37 cells (AID 1347117). Further: nearly all actives have a fitted effect of over 55% in size.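 On activity change, negative = cytotoxic: plate controls were DMSO for no effect and bortezomib for full effect.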 The conditions noted are these: BT-37 pediatric cancer cells, viability; activity change, negative = cytotoxic: at 45.9 µM (top of the series). The essentials:
as §1

A short description of assay [7]: qHTS of pediatric cancer cell lines to identify multiple opportunities for drug repurposing: Confirmatory screen for control Hh wild type fibroblast cells (AID 1347121). Further: nearly all actives have a fitted effect of over 70% in size. The essentials:
as §1

A short description of assay [8]: qHTS of pediatric cancer cell lines to identify multiple opportunities for drug repurposing: Confirmatory screen for U-2 OS cells (AID 1347122). Further: nearly all actives have a fitted effect of over 65% in size. The essentials:
as §1

The nature of assay [9]: qHTS of pediatric cancer cell lines to identify multiple opportunities for drug repurposing: Confirmatory screen for Rh41 cells (AID 1347123).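 Further: 48 h compound exposure; nearly all actives have a fitted effect of over 60% in size.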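 On activity change, negative = cytotoxic: plate controls were DMSO for no effect and bortezomib for full effect.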 The essentials:
as §1

Assay [10] is described as follows: qHTS of pediatric cancer cell lines to identify multiple opportunities for drug repurposing: Confirmatory screen for RD cells (AID 1347124).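 Further: cells exposed to compound for 48 h before viability readout; nearly all actives have a fitted effect of over 65% in size.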 On activity change, negative = cytotoxic: on the % scale 0 is the no-effect control and ±100 the full control effect. The essentials:
as §1

Assay [11] can be described thus: qHTS of pediatric cancer cell lines to identify multiple opportunities for drug repurposing: Confirmatory screen for Rh18 cells (AID 1347125). Further: nearly all actives have a fitted effect of over 55% in size. The essentials:
as §1

Assay [12] can be described thus: qHTS of pediatric cancer cell lines to identify multiple opportunities for drug repurposing: Confirmatory screen for Rh30 cells (AID 1347126). Further: nearly all actives have a fitted effect of over 55% in size. In short, it runs like this: as §1
The nature of assay [13]: qHTS of pediatric cancer cell lines to identify multiple opportunities for drug repurposing: Confirmatory screen for OHS-50 cells (AID 1347128). In short, it runs like this:
as §1

The nature of assay [14]: qHTS of pediatric cancer cell lines to identify multiple opportunities for drug repurposing: Confirmatory screen for SK-N-SH cells (AID 1347129).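 Further: cells exposed to compound for 48 h before viability read; nearly all actives have a fitted effect of over 60% in size.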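 On activity change, negative = cytotoxic: plate controls were DMSO for no effect and bortezomib control for full effect.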 The essentials:
as §1

The nature of assay [15]: qHTS of pediatric cancer cell lines to identify multiple opportunities for drug repurposing: Confirmatory screen for TC32 cells (AID 1347118). The essentials:
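Luminescent ATP read-out (CellTiter-Glo) of metabolically active TC32 cells after 48 h exposure. Concentration-response curves came from 11-point (MIPE, 0.78 nM–46 µM) or 8-point (NPC, 0.59 nM–46 µM) primary titrations; follow-up used 11 points.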

Assay [16] can be described thus: qHTS of pediatric cancer cell lines to identify multiple opportunities for drug repurposing: Confirmatory screen for MG 63 (6-TG R) cells (AID 1347119). Further: nearly all actives have a fitted effect of over 55% in size. The essentials: as §1
Assay [17] can be described thus: qHTS of pediatric cancer cell lines to identify multiple opportunities for drug repurposing: Confirmatory screen for Saos-2 cells (AID 1347127). Further: nearly all actives have a fitted effect of over 60% in size.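 On activity change, negative = cytotoxic: plate controls were DMSO for no effect and bortezomib for full effect.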 In short, it runs like this:
as §1

Among the data in PubChem BioAssay (NCATS) are Potency and activity change, negative = cytotoxic values, retold here.

Results filed as inconclusive are left out. Calls of active or inactive are those of the source. The call rests on the fitted dose curve; in most records, active means well fitted curve in the direction sought with a large enough effect; inconclusive means small, poorly fitted or top-dose-only effect, or another doubt; inactive means no such curve, though single readings can be large; an effect the other way counts as inactive or inconclusive.
Potency means the concentration at half of the fitted maximal effect.

Take `CN[C@H]1[C@@H](O)[C@@H]2O[C@@H]3O[C@H](C)CC(=O)[C@]3(O)O[C@@H]2[C@@H](NC)[C@H]1O`: the Potency entry in [1], in [2], in assay [3], in assay [4], in [5] and in [6] was “inactive” in each case. Moreover, the Potency result in assay [7], in assay [8], in assay [9], in assay [10], in assay [11] and in assay [12] was “inactive” throughout. Further, the Potency entry in assay [13] and in assay [14] was “inactive” each time.

Regarding `C#CCC(Cc1cnc2nc(N)nc(N)c2n1)c1ccc(C(=O)N[C@@H](CCC(=O)O)C(=O)O)cc1` (stereo partly specified), the Potency in [1] is 104 nM (active); in assay [3], 117 nM (active); in assay [4], 369 nM (active); in [15], 41.4 nM (active); in assay [10] it was 233 nM (active); in assay [13], 41.4 nM (active). For the same molecule, the Potency entry in assay [2], in assay [16], in assay [7], in [9], in assay [11] and in [14] was “inactive” throughout.

As for `COc1cc2c(cc1OC)[C@@H]1C(=O)c3ccc4c(c3O[C@@H]1CO2)C=CC(C)(C)O4`, the Potency was 1310 nM (active) in [1]; 3690 nM (active) in assay [2]; 185 nM (active) in assay [3]; 827 nM (active) in assay [4]; 2080 nM (active) in assay [6]; 104 nM (active) in assay [16]. Further, the Potency is 293 nM (active) in [7]; 329 nM (active) in assay [8]; 13100 nM (active) in [9]; 1850 nM (active) in [12]; 3690 nM (active) in [17]. For the same molecule, in assay [13], the Potency result is “inactive”.

On to `COc1cc([C@@H]2c3cc4c(cc3[C@H](O)[C@H]3COC(=O)[C@@H]23)OCO4)cc(OC)c1OC`, for which the Potency is 1040 nM (active) in assay [1]; 1040 nM (active) in [2]; 414 nM (active) in assay [3]; 3290 nM (active) in assay [4]; 1170 nM (active) in [6]; 465 nM (active) in [15]. For the same molecule, the Potency in [16] was 737 nM (active); in assay [8], 1850 nM (active); in [10] it was 928 nM (active); in [17], 522 nM (active). In addition, the Potency result in [7] and in assay [11] was “inactive” each time.

`CS[C@H]1SC[C@@H]2C(=O)N(C)[C@H](C(C)C)C(=O)OC[C@H](NC(=O)c3cnc4ccccc4n3)C(=O)N[C@H](C)C(=O)N(C)[C@@H]1C(=O)N(C)[C@H](C(C)C)C(=O)OC[C@H](NC(=O)c1cnc3ccccc3n1)C(=O)N[C@H](C)C(=O)N2C`: the Potency was 9.3 nM (active) in [1]; 14.7 nM (active) in [3]; 20.8 nM (active) in assay [8]; 5.9 nM (active) in [9]; 14.7 nM (active) in [13]; 13.2 nM (active) in [14]. Besides, the Potency result in [2], in assay [4], in assay [5], in assay [16], in assay [7] and in assay [11] was “inactive” in each case. Besides, the Potency result in assay [17] was “inactive”. For the same molecule, the activity change, negative = cytotoxic in assay [6] was 1.7% (active).

Consider `CC(C)N1[N]C(=C2C=c3cc(O)ccc3=N2)c2c(N)ncnc21`, for which the Potency in assay [1] is 13100 nM (active); in [2], 2930 nM (active); in [3], 5220 nM (active); in assay [4], 4140 nM (active); in assay [5], 4140 nM (active); in assay [6], 1310 nM (active). The Potency was 1170 nM (active) in assay [15]; 414 nM (active) in assay [16]; 2330 nM (active) in assay [8]; 522 nM (active) in assay [9]; 11700 nM (active) in [10]; 6570 nM (active) in assay [11]. In addition, the results for the Potency in assay [12], in assay [17] and in [13] were 1650 nM (active), 10400 nM (active) and 5220 nM (active), respectively.

`COC(=O)[C@@H]1[C@H]2C[C@@H]3c4[nH]c5ccccc5c4CCN3C[C@@H]2CC[C@@H]1O`: the Potency result in assay [1], in [2], in assay [3], in assay [4], in assay [5] and in assay [6] was “inactive” each time. Further, the Potency entry in assay [15], in assay [16], in [8], in assay [9], in [10] and in assay [11] was “inactive” in each case. In addition, the Potency entry in assay [12], in [17], in [13] and in assay [14] was “inactive” each time.

Turning to `CN(C)c1ccc(C(=O)NCCCCCCC(=O)NO)cc1`, the Potency was 13100 nM (active) in assay [1]; 1850 nM (active) in assay [2]; 3290 nM (active) in assay [3]; 2330 nM (active) in assay [4]; 1650 nM (active) in [6]; 1650 nM (active) in assay [15]. For the same molecule, the Potency in assay [16] is 1470 nM (active); in [8] it was 1470 nM (active); in assay [9], 1170 nM (active); in assay [10] it was 2330 nM (active); in assay [11], 1470 nM (active); in assay [12], 3290 nM (active). Further, the Potency was 2930 nM (active) in [17] and 2350 nM (active) in [14].

Turning to `COc1cc(O)c2c(c1)C1OC1C[C@H](O)[C@H](O)C(=O)C=CC[C@H](C)OC2=O` (stereo partly specified), the Potency is 16500 nM (active) in assay [1]; 7370 nM (active) in assay [2]; 16500 nM (active) in [3]; 5850 nM (active) in assay [4]; 5850 nM (active) in assay [5]; 14700 nM (active) in [6]. For the same molecule, the Potency in [15] was 9270 nM (active); in [16], 5850 nM (active); in assay [9], 165 nM (active); in assay [11] it was 18500 nM (active); in [17], 9270 nM (active); in [14] it was 4690 nM (active).

Take `CC(=O)SCC(Cc1ccccc1)C(=O)NCC(=O)OCc1ccccc1` (stereo unspecified): the Potency entry in assay [1], in assay [2], in [3], in assay [4], in assay [5] and in [6] was “inactive” each time. The Potency entry in assay [16], in assay [7], in assay [8], in assay [10], in assay [11] and in assay [12] was “inactive” throughout. In addition, the Potency result in assay [17], in assay [13] and in assay [14] was “inactive” throughout.
